Substitutions are numbered along the chain they refer to.
Tests used:
Test in all cases: yeast three-hybrid, YBZ-1, SC-Leu-His + 0.5 mM 3-AT, 4 days
Details in all cases: tags: N-Gal4 AD-HA kept; label: inside an RPR1-promoter hybrid RNA with tandem MS2 sites; ssRNA
PUM1 PUF domain R7-RRS = PUM1 PUF domain R7-RRS (Homo sapiens, UniProt Q14671 828-1176, S1079R;N1080R;E1083S)
Procedure, shortened: (§1)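 The interaction score is the log change in how often each variant appears, from input to selection. Frequencies came from PCR-amplified, Illumina-sequenced repeat regions of Pumilio-1 PUF domain libraries grown in strain YBZ-1 (LexA–MS2 coat fusion, HIS3 reporter) alongside matching RNA elements. Input plates were SC-Leu and selection plates were SC-Leu-His + 0.5 mM 3-AT, each for four days, and the log2 calculation used a pseudocount of 1 where a variant was absent.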

PUM1 PUF domain R7-AVK = PUM1 PUF domain R7-AVK (Homo sapiens, UniProt Q14671 828-1176, S1079A;N1080V;E1083K)
Procedure, shortened: as §1

PUM1 PUF domain R1-RTR = PUM1 PUF domain R1-RTR (Homo sapiens, UniProt Q14671 828-1176, S863R;R864T;Q867R)
Procedure, shortened: as §1

PUM1 PUF domain R5-RYR = PUM1 PUF domain R5-RYR (Homo sapiens, UniProt Q14671 828-1176, C1007R;R1008Y;Q1011R)
Procedure, shortened: as §1

PUM1 PUF domain R5-KYV = PUM1 PUF domain R5-KYV (Homo sapiens, UniProt Q14671 828-1176, C1007K;R1008Y;Q1011V)
Procedure, shortened: as §1

PUM1 PUF domain R2-IWD = PUM1 PUF domain R2-IWD (Homo sapiens, UniProt Q14671 828-1176, N899I;Y900W;Q903D)
PUM1 PUF domain R2-IWD, sequence (Q14671 828-1176 N899I/Y900W/Q903D): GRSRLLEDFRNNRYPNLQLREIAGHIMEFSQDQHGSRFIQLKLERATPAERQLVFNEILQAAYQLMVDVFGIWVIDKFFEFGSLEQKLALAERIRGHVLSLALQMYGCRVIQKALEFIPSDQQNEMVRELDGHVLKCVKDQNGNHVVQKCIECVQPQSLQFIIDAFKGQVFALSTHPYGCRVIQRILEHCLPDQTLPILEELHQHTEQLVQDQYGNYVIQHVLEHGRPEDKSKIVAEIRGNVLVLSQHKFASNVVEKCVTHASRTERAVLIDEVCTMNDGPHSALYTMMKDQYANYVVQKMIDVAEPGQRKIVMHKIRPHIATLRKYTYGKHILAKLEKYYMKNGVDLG
Procedure, shortened: as §1

PUM1 PUF domain R2-VFR = PUM1 PUF domain R2-VFR (Homo sapiens, UniProt Q14671 828-1176, N899V;Y900F;Q903R)
PUM1 PUF domain R2-VFR, sequence (Q14671 828-1176 N899V/Y900F/Q903R): as the sequence (Q14671 828-1176 N899I/Y900W/Q903D) above, with I72V, W73F, D76R counted along it
Procedure, shortened: as §1

PUM1 PUF domain R2-VHP = PUM1 PUF domain R2-VHP (Homo sapiens, UniProt Q14671 828-1176, N899V;Y900H;Q903P)
PUM1 PUF domain R2-VHP, sequence (Q14671 828-1176 N899V/Y900H/Q903P): as the sequence (Q14671 828-1176 N899I/Y900W/Q903D) above, with I72V, W73H, D76P counted along it
Procedure, shortened: as §1

PUM1 PUF domain R8-IWR = PUM1 PUF domain R8-IWR (Homo sapiens, UniProt Q14671 828-1176, N1122I;Y1123W;Q1126R)
Procedure, shortened: as §1

PUM1 PUF domain R3-EYE = PUM1 PUF domain R3-EYE (Homo sapiens, UniProt Q14671 828-1176, C935E;R936Y;Q939E)
Procedure, shortened: as §1

PUM1 PUF domain R3-CRD = PUM1 PUF domain R3-CRD (Homo sapiens, UniProt Q14671 828-1176, Q939D)
Procedure, shortened: as §1

PUM1 PUF domain R5-EVC = PUM1 PUF domain R5-EVC (Homo sapiens, UniProt Q14671 828-1176, C1007E;R1008V;Q1011C)
PUM1 PUF domain R5-EVC, sequence (Q14671 828-1176 C1007E/R1008V/Q1011C): as the sequence (Q14671 828-1176 N899I/Y900W/Q903D) above, with I72N, W73Y, D76Q, C180E, R181V, Q184C counted along it
Procedure, shortened: as §1

PUM1 PUF domain R4-MNG = PUM1 PUF domain R4-MNG (Homo sapiens, UniProt Q14671 828-1176, N971M;H972N;Q975G)
PUM1 PUF domain R4-MNG, sequence (Q14671 828-1176 N971M/H972N/Q975G): as the sequence (Q14671 828-1176 N899I/Y900W/Q903D) above, with I72N, W73Y, D76Q, N144M, H145N, Q148G counted along it
Procedure, shortened: as §1

PUM1 PUF domain R4-ARM = PUM1 PUF domain R4-ARM (Homo sapiens, UniProt Q14671 828-1176, N971A;H972R;Q975M)
Procedure, shortened: as §1

PUM1 PUF domain R4-SPV = PUM1 PUF domain R4-SPV (Homo sapiens, UniProt Q14671 828-1176, N971S;H972P;Q975V)
Procedure, shortened: as §1

PUM1 PUF domain R6-YRS = target: T1, PUM1 PUF domain R6-YRS (Homo sapiens, UniProt Q14671 828-1176, N1043Y;Y1044R;Q1047S)
T1 sequence: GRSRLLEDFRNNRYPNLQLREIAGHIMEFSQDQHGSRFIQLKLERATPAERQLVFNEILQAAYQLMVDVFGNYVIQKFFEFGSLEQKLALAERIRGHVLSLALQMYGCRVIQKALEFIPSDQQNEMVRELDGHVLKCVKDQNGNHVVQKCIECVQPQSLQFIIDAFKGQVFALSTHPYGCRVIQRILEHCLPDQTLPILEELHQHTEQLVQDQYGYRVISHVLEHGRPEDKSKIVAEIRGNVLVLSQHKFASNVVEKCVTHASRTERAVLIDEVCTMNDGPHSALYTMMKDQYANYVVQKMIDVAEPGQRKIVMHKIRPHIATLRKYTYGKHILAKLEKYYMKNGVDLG
Procedure, shortened: as §1

PUM1 PUF domain R3-TYW = PUM1 PUF domain R3-TYW (Homo sapiens, UniProt Q14671 828-1176, C935T;R936Y;Q939W)
Procedure, shortened: as §1

PUM1 PUF domain R6-RWK = target: T2, PUM1 PUF domain R6-RWK (Homo sapiens, UniProt Q14671 828-1176, N1043R;Y1044W;Q1047K)
T2 sequence: T1 sequence with Y216R, R217W, S220K
Procedure, shortened: as §1

PUM1 PUF domain R4-PTC = PUM1 PUF domain R4-PTC (Homo sapiens, UniProt Q14671 828-1176, N971P;H972T;Q975C)
Procedure, shortened: as §1

PUM1 PUF domain R4-SNY = PUM1 PUF domain R4-SNY (Homo sapiens, UniProt Q14671 828-1176, N971S;H972N;Q975Y)
Procedure, shortened: as §1

Q: How did the binding signal (PUM1 PUF domain R7-RRS) turn out when “GGCUAGAACUAGUGGAUCCCCCGGCGCCCGGCGGCUCGAGCCCGGGUAAGUCUAAAUAGUCUGCAUGCCGCCGGGCGCCAUGCCUGCAGGUCGACUCUAGAAAACAUG” was run?
A: 4.47 log2 enrichment (interaction score)

Q: How did the binding signal (PUM1 PUF domain R7-RRS) turn out when “GGCUAGAACUAGUGGAUCCCCCGGCGCCCGGCGGCUCGAGCCCGGGUAAGUUUAAAUAGUCUGCAUGCCGCCGGGCGCCAUGCCUGCAGGUCGACUCUAGAAAACAUG” was run?
A: 4.29 log2 enrichment (interaction score)

Q: What about the binding signal (PUM1 PUF domain R7-AVK) of the same sequence?
A: 4.11 log2 enrichment (interaction score)

Q: With “GGCUAGAACUAGUGGAUCCCCCGGCGCCCGGCGGCUCGAGCCCGGGUAAGUGUAAAUUGUCUGCAUGCCGCCGGGCGCCAUGCCUGCAGGUCGACUCUAGAAAACAUG” as the sequence, how does the binding signal (PUM1 PUF domain R1-RTR) read?
A: 2.2 log2 enrichment (interaction score)

Q: Which results are given for “GGCUAGAACUAGUGGAUCCCCCGGCGCCCGGCGGCUCGAGCCCGGGUAAGUGUCAAUAGUCUGCAUGCCGCCGGGCGCCAUGCCUGCAGGUCGACUCUAGAAAACAUG”?
A: binding signal (PUM1 PUF domain R5-RYR): 4.57 log2 enrichment (interaction score); binding signal (PUM1 PUF domain R5-KYV): 5.44 log2 enrichment (interaction score)

Q: How did the binding signal (PUM1 PUF domain R5-RYR) turn out when “GGCUAGAACUAGUGGAUCCCCCGGCGCCCGGCGGCUCGAGCCCGGGUAAGUGUUAAUAGUCUGCAUGCCGCCGGGCGCCAUGCCUGCAGGUCGACUCUAGAAAACAUG” was run?
A: 4.47 log2 enrichment (interaction score)

Q: What about the binding signal (PUM1 PUF domain R5-KYV) of the same sequence?
A: 4.52 log2 enrichment (interaction score)

Q: For “GGCUAGAACUAGUGGAUCCCCCGGCGCCCGGCGGCUCGAGCCCGGGUAAGUGUAAAAAGUCUGCAUGCCGCCGGGCGCCAUGCCUGCAGGUCGACUCUAGAAAACAUG”, which binding signal (PUM1 PUF domain R2-IWD) is on record?
A: 2.12 log2 enrichment (interaction score)

Q: What about the binding signal (PUM1 PUF domain R2-VFR) of the same sequence?
A: 5.64 log2 enrichment (interaction score)

Q: And the binding signal (PUM1 PUF domain R2-VHP)?
A: 2.73 log2 enrichment (interaction score)

Q: Which binding signal (PUM1 PUF domain R1-RTR) does the source give for “GGCUAGAACUAGUGGAUCCCCCGGCGCCCGGCGGCUCGAGCCCGGGUAAGUGUAAAUCGUCUGCAUGCCGCCGGGCGCCAUGCCUGCAGGUCGACUCUAGAAAACAUG” here?
A: 1.13 log2 enrichment (interaction score)

Q: “GGCUAGAACUAGUGGAUCCCCCGGCGCCCGGCGGCUCGAGCCCGGGUAAGCGUAAAUAGUCUGCAUGCCGCCGGGCGCCAUGCCUGCAGGUCGACUCUAGAAAACAUG” was tested. Which binding signal (PUM1 PUF domain R8-IWR) did it give?
A: 5.25 log2 enrichment (interaction score)

Q: For “GGCUAGAACUAGUGGAUCCCCCGGCGCCCGGCGGCUCGAGCCCGGGUAAGUGUAAUUAGUCUGCAUGCCGCCGGGCGCCAUGCCUGCAGGUCGACUCUAGAAAACAUG”, which binding signal (PUM1 PUF domain R3-EYE) is on record?
A: 5.03 log2 enrichment (interaction score)

Q: And the binding signal (PUM1 PUF domain R3-CRD)?
A: 1.14 log2 enrichment (interaction score)

Q: Which binding signal (PUM1 PUF domain R5-EVC) does the source give for “GGCUAGAACUAGUGGAUCCCCCGGCGCCCGGCGGCUCGAGCCCGGGUAAGUGUGAAUAGUCUGCAUGCCGCCGGGCGCCAUGCCUGCAGGUCGACUCUAGAAAACAUG” here?
A: 3.25 log2 enrichment (interaction score)

Q: And the binding signal (PUM1 PUF domain R5-RYR)?
A: 2.14 log2 enrichment (interaction score)

Q: “GGCUAGAACUAGUGGAUCCCCCGGCGCCCGGCGGCUCGAGCCCGGGUAAGUGUACAUAGUCUGCAUGCCGCCGGGCGCCAUGCCUGCAGGUCGACUCUAGAAAACAUG” was tested. Which binding signal (PUM1 PUF domain R4-MNG) did it give?
A: 2.1 log2 enrichment (interaction score)

Q: What about the binding signal (PUM1 PUF domain R4-ARM) of the same sequence?
A: 2.37 log2 enrichment (interaction score)

Q: What does the source list for “GGCUAGAACUAGUGGAUCCCCCGGCGCCCGGCGGCUCGAGCCCGGGUAAGUGUAUAUAGUCUGCAUGCCGCCGGGCGCCAUGCCUGCAGGUCGACUCUAGAAAACAUG”?
A: binding signal (PUM1 PUF domain R4-SPV): 3.71 log2 enrichment (interaction score); binding signal (PUM1 PUF domain R4-ARM): 1.47 log2 enrichment (interaction score)

Q: Which binding signal (PUM1 PUF domain R6-YRS) does the source give for “GGCUAGAACUAGUGGAUCCCCCGGCGCCCGGCGGCUCGAGCCCGGGUAAGUGAAAAUAGUCUGCAUGCCGCCGGGCGCCAUGCCUGCAGGUCGACUCUAGAAAACAUG” here?
A: 3.7 log2 enrichment (interaction score)

Q: For “GGCUAGAACUAGUGGAUCCCCCGGCGCCCGGCGGCUCGAGCCCGGGUAAGUGUAAAUAGUCUGCAUGCCGCCGGGCGCCAUGCCUGCAGGUCGACUCUAGAAAACAUG”, which binding signal (PUM1 PUF domain R3-TYW) is on record?
A: 5.67 log2 enrichment (interaction score)

Q: What about the binding signal (PUM1 PUF domain R4-SPV) of the same sequence?
A: 1.64 log2 enrichment (interaction score)

Q: And the binding signal (PUM1 PUF domain R5-RYR)?
A: 2.49 log2 enrichment (interaction score)

Q: And the binding signal (PUM1 PUF domain R6-RWK)?
A: 6.43 log2 enrichment (interaction score)

Q: And the binding signal (PUM1 PUF domain R3-EYE)?
A: 2.67 log2 enrichment (interaction score)

Q: What about the binding signal (PUM1 PUF domain R5-KYV) of the same sequence?
A: 4.2 log2 enrichment (interaction score)

Q: What about the binding signal (PUM1 PUF domain R8-IWR) of the same sequence?
A: 3.98 log2 enrichment (interaction score)

Q: And the binding signal (PUM1 PUF domain R4-PTC)?
A: 3.57 log2 enrichment (interaction score)

Q: What about the binding signal (PUM1 PUF domain R4-ARM) of the same sequence?
A: 4.11 log2 enrichment (interaction score)

Q: What about the binding signal (PUM1 PUF domain R3-CRD) of the same sequence?
A: 5 log2 enrichment (interaction score)

Q: And the binding signal (PUM1 PUF domain R4-SNY)?
A: 2.33 log2 enrichment (interaction score)

— publication PMC8384837, “Expanding the binding specificity for RNA recognition by a PUF domain”
